Molecular target: pT7_6His-AlfaTag-HOXD13 (human, UniProt P35453 263-343)
Assay: PADIT-seq
Settings: dsDNA, one strand shown

Chain of pT7_6His-AlfaTag-HOXD13 (P35453 263-343): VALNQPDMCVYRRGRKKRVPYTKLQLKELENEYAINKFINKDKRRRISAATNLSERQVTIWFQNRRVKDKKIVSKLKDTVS

Row | Sequence | binding signal [log2FC]
1 | CTCGAGGATATCAAGATCTGGCCTCGGCGTTTTAAGTGGAACCTCTAGCTAGCCGACTCACTATAGGGATAATCGCCCTGAGCAAAGACC | 0.876 ± 0.107
2 | CTCGAGGATATCAAGATCTGGCCTCGGCCTATGGGCGGGAACCTCTAGCTAGCCGACTCACTATAGGGATAATCGCCCTGAGCAAAGACC | -0.949 ± 0.119
3 | CTCGAGGATATCAAGATCTGGCCTCGGCCGCCTAAAAGGAACCTCTAGCTAGCCGACTCACTATAGGGATAATCGCCCTGAGCAAAGACC | -0.524 ± 0.115
4 | CTCGAGGATATCAAGATCTGGCCTCGGCGCTTGGGCGGGAACCTCTAGCTAGCCGACTCACTATAGGGATAATCGCCCTGAGCAAAGACC | -0.995 ± 0.12
5 | CTCGAGGATATCAAGATCTGGCCTCGGCTTTTTAGAGGGAACCTCTAGCTAGCCGACTCACTATAGGGATAATCGCCCTGAGCAAAGACC | 1.39 ± 0.106
6 | CTCGAGGATATCAAGATCTGGCCTCGGCGTCATAAAAGGAACCTCTAGCTAGCCGACTCACTATAGGGATAATCGCCCTGAGCAAAGACC | 2.72 ± 0.0783
7 | CTCGAGGATATCAAGATCTGGCCTCGGCGTATGGGCGGGAACCTCTAGCTAGCCGACTCACTATAGGGATAATCGCCCTGAGCAAAGACC | -0.957 ± 0.105
8 | CTCGAGGATATCAAGATCTGGCCTCGGCGTTTTACCAGGAACCTCTAGCTAGCCGACTCACTATAGGGATAATCGCCCTGAGCAAAGACC | 0.423 ± 0.103
9 | CTCGAGGATATCAAGATCTGGCCTCGGCTCGTGGGCGGGAACCTCTAGCTAGCCGACTCACTATAGGGATAATCGCCCTGAGCAAAGACC | -0.771 ± 0.106
10 | CTCGAGGATATCAAGATCTGGCCTCGGCGTTTTATGCGGAACCTCTAGCTAGCCGACTCACTATAGGGATAATCGCCCTGAGCAAAGACC | 2.07 ± 0.0741
11 | CTCGAGGATATCAAGATCTGGCCTCGGCCGCCCATCCGGAACCTCTAGCTAGCCGACTCACTATAGGGATAATCGCCCTGAGCAAAGACC | -1.06 ± 0.122
12 | CTCGAGGATATCAAGATCTGGCCTCGGCATTTTACGTGGAACCTCTAGCTAGCCGACTCACTATAGGGATAATCGCCCTGAGCAAAGACC | 2.63 ± 0.0745
13 | CTCGAGGATATCAAGATCTGGCCTCGGCGCAGTAAAAGGAACCTCTAGCTAGCCGACTCACTATAGGGATAATCGCCCTGAGCAAAGACC | 2.28 ± 0.0773
14 | CTCGAGGATATCAAGATCTGGCCTCGGCGCGTTGGCGGGAACCTCTAGCTAGCCGACTCACTATAGGGATAATCGCCCTGAGCAAAGACC | -1.07 ± 0.16
15 | CTCGAGGATATCAAGATCTGGCCTCGGCTTTTTAGTTGGAACCTCTAGCTAGCCGACTCACTATAGGGATAATCGCCCTGAGCAAAGACC | 0.658 ± 0.103
16 | CTCGAGGATATCAAGATCTGGCCTCGGCGAATTAAAAGGAACCTCTAGCTAGCCGACTCACTATAGGGATAATCGCCCTGAGCAAAGACC | 1.47 ± 0.0704
17 | CTCGAGGATATCAAGATCTGGCCTCGGCTCCCCACGCGGAACCTCTAGCTAGCCGACTCACTATAGGGATAATCGCCCTGAGCAAAGACC | -0.217 ± 0.124
18 | CTCGAGGATATCAAGATCTGGCCTCGGCCGTTGGGCGGGAACCTCTAGCTAGCCGACTCACTATAGGGATAATCGCCCTGAGCAAAGACC | -0.921 ± 0.107
19 | CTCGAGGATATCAAGATCTGGCCTCGGCATTTTAATCGGAACCTCTAGCTAGCCGACTCACTATAGGGATAATCGCCCTGAGCAAAGACC | 1.1 ± 0.0894
20 | CTCGAGGATATCAAGATCTGGCCTCGGCGCGAAGGCGGGAACCTCTAGCTAGCCGACTCACTATAGGGATAATCGCCCTGAGCAAAGACC | -1.08 ± 0.132
21 | CTCGAGGATATCAAGATCTGGCCTCGGCTGGCTAAAAGGAACCTCTAGCTAGCCGACTCACTATAGGGATAATCGCCCTGAGCAAAGACC | -0.708 ± 0.106
22 | CTCGAGGATATCAAGATCTGGCCTCGGCGCATGGGCGGGAACCTCTAGCTAGCCGACTCACTATAGGGATAATCGCCCTGAGCAAAGACC | -0.757 ± 0.112
23 | CTCGAGGATATCAAGATCTGGCCTCGGCGAATGGGCGGGAACCTCTAGCTAGCCGACTCACTATAGGGATAATCGCCCTGAGCAAAGACC | -0.762 ± 0.106
24 | CTCGAGGATATCAAGATCTGGCCTCGGCGTTTTAACAGGAACCTCTAGCTAGCCGACTCACTATAGGGATAATCGCCCTGAGCAAAGACC | 1.92 ± 0.0739
25 | CTCGAGGATATCAAGATCTGGCCTCGGCTGTTGGGCGGGAACCTCTAGCTAGCCGACTCACTATAGGGATAATCGCCCTGAGCAAAGACC | -1.03 ± 0.1
26 | CTCGAGGATATCAAGATCTGGCCTCGGCTAATGGGCGGGAACCTCTAGCTAGCCGACTCACTATAGGGATAATCGCCCTGAGCAAAGACC | 0.254 ± 0.0964

From doi:10.1101/2024.03.05.583629
